Assay [1] is described as follows: qHTS assay for small molecule agonists of the antioxidant response element (ARE) signaling pathway measured by Nrf2-dependant transcriptional activity - cell viability counter screen (AID 720653; active = well fitted curve in the direction sought with a large enough effect in the repeat runs; an effect the other way counts as inactive or inconclusive; also: % is scaled to controls: 0 for no effect and ±100 for the full control effect). Conditions: ARE-bla HepG2 viability, CellTiter-Glo ATP luminescence, 16 h; max response: stronger effect = lower value. In outline: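 ARE-bla HepG2 cells (2,000/well) rested 5 hrs at 37C/5% CO2, then exposed to compounds in DMSO for 16 hrs. Viability was read in the same wells as intracellular ATP by luminescence, 30 min at room temperature after reagent addition.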

A short description of assay [2]: qHTS assay for cell viability of HEK293 cells (AID 743288). Also: % is scaled to controls: 0 for no effect and ±100 for the full control effect; nearly all actives have a fitted effect of over 50% in size. The settings on record: ATP luminescence (CellTiter-Glo), 18 h; max response: stronger effect = lower value. In outline: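 Quantitative high-throughput screen: compounds were pinned onto parental HEK293 cells (2,000 per well) after a minimum 5 h settling at 37 C, incubated 18 h at 37 C, and intracellular ATP measured by luciferase luminescence.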
(In general: Quantitative high-throughput screening tests each substance at several concentrations.)

Assay [3] is described as follows: qHTS assay for cell viability of the p53RE-bla HCT-116 cell line (AID 743292). Also: % is scaled to controls: 0 for no effect and ±100 for the full control effect; nearly all actives have a fitted effect of over 55% in size. In outline:
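Luminescent ATP quantitation (CellTiter-Glo) served as the viability read-out; reagent was added after 16 h compound exposure at 37 C and read after 30 min at room temperature. Cells: p53RE-bla HCT-116, 4,000 per well.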

The nature of assay [4]: Viability counterscreen for antagonist of constitutive androstane receptor (CAR) against the NCATS DSHEA and TCM libraries (AID 1794837).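 Also: compound exposure lasted 24 h before viability reading; 0% is about no effect.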 In outline:
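Fluorescence from CellTiter-Fluor reports live-cell protease activity in HepG2-CYP2B6-hCAR cells treated for 24 h with substances alongside 48 uM CITCO.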

Assay [5] is described as follows: Viability counterscreen for agonist of constitutive androstane receptor (CAR) against the NCATS DSHEA and TCM libraries (AID 1794838). Also: 0% is about no effect. In outline: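 In agonist mode, PK11195 is added at 0.75 uM final to HepG2-CYP2B6-hCAR cells dosed with test substances. Cultures incubate 24 h at 37C before a protease-based fluorogenic viability readout.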
For orientation: Counterscreens check selectivity or assay interference.

The target in assay [6] is Nuclear receptor subfamily 1 group I member 3 (Homo sapiens) (UniProt Q14994). Nature of the assay: Primary qHTS for agonist of constitutive androstane receptor (CAR) against the NCATS DSHEA and TCM libraries (AID 1794839).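 Also: HepG2 cells expressing human CAR with a CYP2B6 reporter plus PK11195 antagonist; 0% is about no effect.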 In outline:
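Cells stably carrying hCAR and a CYP2B6 reporter (HepG2 background) are seeded and allowed 5 h to adhere. Substances at multiple concentrations are added alongside 0.75 µM PK11195, and luciferase signal is measured after 24 h.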

Assay [7] can be described thus: HepG2 viability counterscreen (readout 2: ATP content) against the NCATS DSHEA and TCM libraries (AID 1794840).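 Also: HepG2 cells exposed to substances for about 24 h; 0% is about no effect.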 In outline:
(§1)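 Cytotoxicity was assessed in HepG2 cells plated at 1,000 cells/well and exposed for about 24 hours to a concentration series. Protease activity and ATP content were measured sequentially in each well.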

The nature of assay [8]: HepG2 viability counterscreen (readout 1: protease activity) against the NCATS DSHEA and TCM libraries (AID 1794841).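 Also: cells exposed to compounds for about 24 h before the protease read; 0% is about no effect.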 In outline: as §1
The target of assay [9] is Cytochrome P450 2D6 (Homo sapiens) (UniProt P10635). The assay is described as follows: qHTS for inhibitors of CYP2D6 against the NCATS DSHEA and TCM libraries (AID 1919972). Also: % is scaled to controls: 0 for no effect and ±100 for the full control effect. In outline: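 qHTS, concentration–response format with most substances from 19.5 nM. CYP2D6 + pro-luciferin substrate, 15 min with compound, then 1x NADPH regen, 30–45 min RT dark. Glo detection 30 min, luminescence. Quinidine control.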

Assay [10] has as its target Cytochrome P450 2C9 (Homo sapiens) (UniProt P11712). The assay is described as follows: qHTS for inhibitors of CYP2C9 against the NCATS DSHEA and TCM libraries (AID 1919973).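 Also: luminogenic pro-luciferin CYP2C9 substrate turned into luciferin with NADPH regeneration; series mostly up to about 34 µM; % is scaled to controls: 0 for no effect and ±100 for the full control effect.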 In outline: (§2)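 Isoform-specific enzyme and substrate levels; enzyme-free wells as background. Reaction: 1x NADPH regenerating system, 30-45 min, room temperature, shielded from light; luminescent detection reagent added, 30 min.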

Assay [11] concerns the target Cytochrome P450 2C19 (Homo sapiens) (UniProt P33261). Nature of the assay: qHTS for inhibitors of CYP2C19 against the NCATS DSHEA and TCM libraries (AID 1919974).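 Also: luminescence from luciferin released by CYP2C19 oxidation of a pro-luciferin substrate.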 Also: potency is read from the fitted curve at half-maximal effect. In outline: as §2
The nature of assay [12]: KB-3-1 P-gp reporter qHTS against the NCATS DSHEA and TCM libraries (AID 1919975). Also: 0% is about no effect. In outline:
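72 h exposure of KB-3-1 cells (DMEM, 10% FBS) to DSHEA/TCM samples, concentration-response; cell viability measured as CellTiter-Glo luminescence after 30 min at room temperature.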

A short description of assay [13]: qHTS Counterscreen for compound interference against the NCATS DSHEA and TCM libraries (AID 1919978). Also: % of control where 0% means no effect. Conditions: firefly luciferase detection reagent interference, luminescence. In outline:
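Read-out is luminescence after 30 min at RT with luciferin detection reagent. Before that, compounds (19.5 nM to 39.8 uM final) sat 15 min at RT with 1 uM D-luciferin or 100 mM potassium phosphate buffer. PTC124 served as intraplate control.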

Assay [14] can be described thus: Dual reporter qHTS for agonist of Pregnane X Receptor (hPXR) against the NCATS DSHEA and TCM libraries: Fluorescence readout (AID 1920058). Also: 0% is about no effect. In outline:
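In this qHTS counter-read, reporter-bearing HepG2 cells in charcoal-stripped serum received substances for approximately 24 h before viability was assessed fluorometrically with CellTiter-Fluor.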

Assay [15] has as its target Nuclear receptor subfamily 1 group I member 2 (Homo sapiens) (UniProt O75469). The assay is described as follows: Dual reporter qHTS for agonist of Pregnane X Receptor (hPXR) against the NCATS DSHEA and TCM libraries: Luminescence readout (AID 1920059). Also: 0% is about no effect. In outline: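 hPXR-LucHepG2 cells in phenol red-free DMEM with 5% charcoal-stripped FBS, 2000 cells/well, attached 5 h, then exposed 24 h at 37C to compounds; rifampicin as positive agonist control (2.8 nM–92 uM). Luciferase luminescence read.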

The target is the same in assay [16]. Nature of the assay: Dual reporter qHTS for antagonist of Pregnane X Receptor (hPXR) against the NCATS DSHEA and TCM libraries: Luminescence Readout (AID 1920060). Also: 0% is about no effect. In outline:
(§3)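 Rifampicin-stimulated (2 uM final) hPXR-luciferase HepG2 cells were treated for 24 h with DSNP/TCM substances. Viability came from CellTiter-Fluor fluorescence, reporter activity from ONE-Glo luminescence.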

Assay [17] can be described thus: Dual reporter qHTS for antagonist of Pregnane X Receptor (hPXR) against the NCATS DSHEA and TCM libraries: Fluorescence Readout (AID 1920061). Also: 0% is about no effect. In outline:
as §3

Assay [18] has as its target Endonuclease 4 (Escherichia coli (strain K12)) (UniProt P0A6C1). Nature of the assay: Counterscreen for APE1 Inhibitors: qHTS Validation Assay for Inhibitors of Endonuclease IV (AID 1708). Also: % is scaled to controls: 0 for no effect and ±100 for the full control effect. In outline:
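Measured as reaction progress, the fluorescence gain between first and third kinetic reads after adding 50 nM TAMRA/BHQ-2 THF duplex to 2 nM enzyme preincubated 15 min with compound; 2 mM MgCl2, pH 7.5.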

Assay [19] is described as follows: qHTS for differential inhibitors of proliferation of Plasmodium falciparum line 7G8 (AID 1815).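 Also: parasite growth measured after three days of incubation.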 Also: potency is read from the fitted curve at half-maximal effect.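 As to activity change, negative = inhibition: plate controls were vehicle wells for no effect and reference inhibitor wells for full effect.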
Assay [20] in a line: qHTS for differential inhibitors of proliferation of Plasmodium falciparum line GB4 (AID 1816).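 Also: parasite growth measured after 72 h incubation; 0% = vehicle DMSO and -100% = reference inhibitor.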 Conditions: Potency: Plasmodium falciparum GB4 proliferation inhibition.

Where “and” joins values, the source holds several entries; their conditions need not be identical. Equal values may be shown once. A number with no mark means an inactive call. Results filed as inconclusive are left out. Calls of active or inactive are those of the source. Unless noted, calls follow the shape of the dose curve; as a rule, active = well fitted curve in the direction sought with a large enough effect; inconclusive = small, poorly fitted or top-dose-only effect, or another doubt; inactive = no such curve, though single readings can be large; an effect the other way counts as inactive or inconclusive.

Chain of Nuclear receptor subfamily 1 group I member 2 (Homo sapiens) (O75469 whole entry, looked up): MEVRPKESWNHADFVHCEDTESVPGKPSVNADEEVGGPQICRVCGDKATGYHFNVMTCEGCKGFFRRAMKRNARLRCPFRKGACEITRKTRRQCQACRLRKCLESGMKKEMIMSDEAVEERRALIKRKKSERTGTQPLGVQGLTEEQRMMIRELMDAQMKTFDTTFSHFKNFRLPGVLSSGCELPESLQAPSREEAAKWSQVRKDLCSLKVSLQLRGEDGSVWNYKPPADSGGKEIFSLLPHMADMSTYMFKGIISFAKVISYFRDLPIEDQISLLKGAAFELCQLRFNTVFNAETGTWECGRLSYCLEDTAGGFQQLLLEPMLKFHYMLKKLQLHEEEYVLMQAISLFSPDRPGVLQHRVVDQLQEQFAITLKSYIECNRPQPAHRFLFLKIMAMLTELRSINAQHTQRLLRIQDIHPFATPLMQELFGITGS
Chain of Cytochrome P450 2C19 (Homo sapiens) (P33261 whole entry, looked up): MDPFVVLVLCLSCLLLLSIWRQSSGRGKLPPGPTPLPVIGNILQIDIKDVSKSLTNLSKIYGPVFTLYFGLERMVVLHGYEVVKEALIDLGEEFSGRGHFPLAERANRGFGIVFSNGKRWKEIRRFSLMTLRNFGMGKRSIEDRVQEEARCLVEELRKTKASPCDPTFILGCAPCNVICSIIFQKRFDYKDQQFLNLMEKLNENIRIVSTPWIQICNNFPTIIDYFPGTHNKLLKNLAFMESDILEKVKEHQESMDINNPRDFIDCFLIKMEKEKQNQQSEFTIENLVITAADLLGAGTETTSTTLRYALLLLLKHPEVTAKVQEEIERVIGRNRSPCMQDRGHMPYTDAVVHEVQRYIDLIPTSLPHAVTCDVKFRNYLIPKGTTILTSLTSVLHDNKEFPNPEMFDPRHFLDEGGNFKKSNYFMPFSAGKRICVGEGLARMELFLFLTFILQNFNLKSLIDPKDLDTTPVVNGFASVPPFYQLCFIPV
Chain of Nuclear receptor subfamily 1 group I member 3 (Homo sapiens) (Q14994 whole entry, looked up): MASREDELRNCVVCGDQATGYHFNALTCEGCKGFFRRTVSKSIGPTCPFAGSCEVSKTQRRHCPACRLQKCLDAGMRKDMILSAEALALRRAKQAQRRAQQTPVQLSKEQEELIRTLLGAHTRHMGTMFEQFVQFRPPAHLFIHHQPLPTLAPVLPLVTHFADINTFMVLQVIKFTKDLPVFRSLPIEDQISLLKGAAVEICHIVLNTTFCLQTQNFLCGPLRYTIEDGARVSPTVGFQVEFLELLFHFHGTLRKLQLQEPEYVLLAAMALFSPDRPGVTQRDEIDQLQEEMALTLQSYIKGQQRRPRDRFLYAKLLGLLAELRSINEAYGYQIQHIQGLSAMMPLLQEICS
Chain of Cytochrome P450 2C9 (Homo sapiens) (P11712 whole entry, looked up, canonical isoform): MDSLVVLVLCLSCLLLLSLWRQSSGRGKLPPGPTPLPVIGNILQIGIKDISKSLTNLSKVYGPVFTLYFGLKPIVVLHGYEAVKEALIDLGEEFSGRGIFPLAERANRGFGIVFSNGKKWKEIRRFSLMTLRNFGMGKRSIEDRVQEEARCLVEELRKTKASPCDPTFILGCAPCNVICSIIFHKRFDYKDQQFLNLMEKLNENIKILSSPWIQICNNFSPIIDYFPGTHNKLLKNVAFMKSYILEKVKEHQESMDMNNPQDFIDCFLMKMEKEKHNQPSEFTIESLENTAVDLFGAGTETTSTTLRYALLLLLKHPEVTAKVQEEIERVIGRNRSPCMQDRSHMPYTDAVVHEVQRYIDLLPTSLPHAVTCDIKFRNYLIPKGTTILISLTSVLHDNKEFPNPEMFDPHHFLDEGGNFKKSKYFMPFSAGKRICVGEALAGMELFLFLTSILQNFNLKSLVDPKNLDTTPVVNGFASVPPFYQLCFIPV
Chain of Cytochrome P450 2D6 (Homo sapiens) (P10635 whole entry, looked up): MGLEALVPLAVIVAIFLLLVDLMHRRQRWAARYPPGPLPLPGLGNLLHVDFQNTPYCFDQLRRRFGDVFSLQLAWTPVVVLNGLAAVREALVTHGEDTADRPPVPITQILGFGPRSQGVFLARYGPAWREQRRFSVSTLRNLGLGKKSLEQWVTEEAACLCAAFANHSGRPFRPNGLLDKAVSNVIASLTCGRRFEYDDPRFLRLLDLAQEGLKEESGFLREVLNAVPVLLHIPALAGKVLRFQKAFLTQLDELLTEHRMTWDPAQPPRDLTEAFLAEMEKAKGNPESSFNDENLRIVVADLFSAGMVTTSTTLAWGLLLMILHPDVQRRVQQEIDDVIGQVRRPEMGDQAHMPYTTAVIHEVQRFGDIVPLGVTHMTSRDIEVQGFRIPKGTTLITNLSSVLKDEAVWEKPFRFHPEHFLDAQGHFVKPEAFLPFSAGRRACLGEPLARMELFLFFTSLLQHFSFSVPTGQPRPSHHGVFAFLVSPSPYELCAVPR

For the molecule `CC(C)=CCC/C(C)=C/CC/C(C)=C/CO`, the max response in assay [1] was -6.95%; in assay [2], -6.29%. In addition, the Potency result in [3] was “inactive”.

Turning to `CC/C=C\C/C=C\C/C=C\C/C=C\C/C=C\CCCCCC(=O)O`, the viability change, negative = cytotoxic in assay [4] was -12.7% [at 5 µM]. In addition, the activity change, negative = cytotoxicity in assay [5] was -18.6% [at 5 µM]. For the same molecule, the activation was -16.7% [at 5 µM] in assay [6], -9.65% [at 5 µM] in assay [14] and -6.56% [at 5 µM] in assay [15]. The activity change, negative = cytotoxic in [7] is -0.254% [at 3.42 µM]. Besides, the activity change, negative = inhibition was -1.31% [at 3.42 µM] in assay [8]; -3.67% [at 4.27 µM] in [9]; -17.1% [at 3.26 µM] in assay [12]; -29.3% [at 5 µM] in assay [16]; 2.07% [at 5 µM] in assay [17]. Also, the Potency result in [10] and in [11] was “inactive” each time. Moreover, the max response in assay [13] is 0.0363%.

As for `COc1ccc2c(c1)c(CC(=O)N1CCOCC1)c(C)n2C(=O)c1ccc(Cl)cc1`, in assay [18], the Potency result was “inactive”. For the same molecule, in assay [19], the Potency was 10 µM (active).

Consider `CC(=O)[C@H]1[C@H](C#N)C[C@H]2[C@@H]3CC=C4C[C@@H](O)CC[C@]4(C)[C@H]3CC[C@@]21C`, for which the max response in [1] is -9.55% and -3.25%; in assay [2], -20.6% and -13.5%. Moreover, the Potency entry in [3] was “inactive”.

Consider `C[N+](C)(C)CCC(=O)c1cccc2ccccc12`, for which the Potency result in assay [19] and in [20] was “inactive” each time.

In the case of `COc1ccccc1NC(=O)Nc1nc(-c2cccnc2)nc2ccccc12`, in assay [20], the Potency result is “inactive”.

On to `NCCNS(=O)(=O)c1cccc2cnccc12`, for which the Potency result in assay [18] is “inactive”.

For the molecule `CCCCC[C@H](O)CC(=O)CCc1ccc(O)c(OC)c1`, the molecule was called inactive in [4], in [5], in assay [6], in [7], in assay [8] and in [9]. Also, the molecule was classed as inactive in assay [12], in [14], in assay [15], in assay [16] and in assay [17]. Besides, in assay [10], the Potency entry is “inactive”. Further, in assay [11], the Potency was 14.1 µM (active). Besides, the max response in assay [13] is 0.254%.

These data come from PubChem BioAssay (NCATS).
